Consider 1 molecule from the supplement of paper PMC8728848.

This excerpt belongs to a sample that is enriched for the strongest signals.

Common to all, as to test: glycan array binding signal (z-score within array); higher = stronger binding
What all share (settings): glycan notation: IUPAC condensed, linker removed; mutation: R85A

For assay [1], the target named is Fuc(a1-2)Gal(b1-3)GlcNAc(b1-2)Man(a1-3)[Fuc(a1-2)Gal(b1-3)GlcNAc(b1-2)Man(a1-6)]Man(b1-4)GlcNAc(b1-4)GlcNAc. A digest of the protocol:
(§1)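 The Consortium for Functional Glycomics database supplied 3228 glycan arrays, of which those lacking an available protein sequence were dropped. The binding signal, a within-array Z-score, was averaged across arrays of the same protein sequence and across linkers. Negative scores can be read as non-binding.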

The target in another assay is Fuc(a1-2)Gal6S(b1-4)Glc. A digest of the protocol: as §1
Assay [2] addresses Fuc(a1-2)[Gal(a1-3)]Gal(b1-3)GlcNAc(b1-2)Man(a1-3)[Fuc(a1-2)[Gal(a1-3)]Gal(b1-3)GlcNAc(b1-2)Man(a1-6)]Man(b1-4)GlcNAc(b1-4)GlcNAc. A digest of the protocol: as §1
Assay [3] has as its target Fuc(a1-2)[Gal(a1-3)]Gal(b1-4)GlcNAc. Put shortly: as §1
For assay [4], the target named is Fuc(a1-3)[Gal(b1-4)]Glc6S. A digest of the protocol:
as §1

Assay [5] has as its target Fuc(a1-3)[Gal(b1-4)]GlcNAc(b1-3)Gal(b1-3)[Fuc(a1-4)]GlcNAc. Put shortly:
as §1

Another assay has as its target Gal(a1-3)Gal(b1-4)Glc. Put shortly:
as §1

A further assay concerns the target Gal(a1-4)Gal(b1-4)Glc. Put shortly: as §1
Assay [6] deals with Gal(b1-3)Gal(b1-4)GlcNAc(b1-2)Man(a1-3)[Gal(b1-3)Gal(b1-4)GlcNAc(b1-2)Man(a1-6)]Man(b1-4)GlcNAc(b1-4)GlcNAc. Put shortly: as §1
Assay [7] has as its target Gal(b1-3)GlcNAc(b1-2)Man(a1-3)[Gal(b1-3)GlcNAc(b1-2)Man(a1-6)]Man(b1-4)GlcNAc(b1-4)GlcNAc. Put shortly: as §1
In assay [8] the target is Gal(b1-3)GlcNAc(b1-3)Gal(b1-4)GlcNAc(b1-6)[Gal(b1-3)GlcNAc(b1-3)]Gal(b1-4)Glc. A digest of the protocol: as §1
Another assay concerns the target Gal3S(b1-3)GalNAc. A digest of the protocol: as §1
The target of a further assay is Gal3S(b1-3)GlcNAc. Put shortly: as §1
The target in the next assay is Gal3S(b1-4)Glc. Put shortly:
as §1

The next assay concerns the target Gal3S(b1-4)Glc6S. Put shortly: as §1
The next assay deals with Gal3S(b1-4)GlcNAc6S. Put shortly: as §1
The next assay has as its target Gal4S6S(b1-4)GlcNAc. Put shortly:
as §1

The next assay has as its target Gal6S(b1-4)Glc6S. A digest of the protocol: as §1
Assay [9] concerns the target GlcNAc(b1-2)Man(a1-3)[GlcNAc(b1-2)Man(a1-6)]Man(b1-4)GlcNAc(b1-4)GlcNAc. A digest of the protocol: as §1
The target in assay [10] is GlcNAc(b1-3)Gal(b1-4)GlcNAc(b1-3)Gal(b1-4)GlcNAc. Put shortly:
as §1

The next assay has as its target Neu5Ac(a2-3)Gal(b1-4)Glc. A digest of the protocol: as §1
Another assay deals with Neu5Ac(a2-3)GalNAc. Put shortly:
as §1

The target in assay [11] is Neu5Ac(a2-6)Gal(b1-4)GlcNAc(b1-3)GalNAc. Put shortly:
as §1

Another assay has as its target Neu5Ac(a2-8)Neu5Ac. Put shortly: as §1

B1: rAAL (Agrocybe aegerita), Q6WY08 (protein)
chain: MQGVNIYNISAGTSVDLAAPVTTGDIVTFFSSALNLNAGAGNPNNTTLNLFAENGAYLLHIAFRLQENVIIFNSRQPDGPWLVEQAVSDVANQFAGIDGKAMVTVFDHGDKYQVVINEKTVIQYTKQISGLTLSLSYNATEETSIFSTVVEAVTYTGLALEHHHHHH
Turning to B1, the “glycan array binding signal (z-score)” value in [1] was -0.123; with Fuc(a1-2)Gal6S(b1-4)Glc, -0.131; in assay [2], -0.093; in assay [3], -0.127; in [4] it was -0.13; in [5] it was -0.132. Besides, the “glycan array binding signal (z-score)” value in the assay with Gal(a1-3)Gal(b1-4)Glc is 1.02; with Gal(a1-4)Gal(b1-4)Glc it was -0.133; in [6], 9.2; in assay [7] it was -0.072; in assay [8], 0.051; with Gal3S(b1-3)GalNAc, 14.6. Also, the “glycan array binding signal (z-score)” value with Gal3S(b1-3)GlcNAc was 3.42; with Gal3S(b1-4)Glc it was 3.77; in the assay with Gal3S(b1-4)Glc6S, 4.38; with Gal3S(b1-4)GlcNAc6S, 0.209; in the assay with Gal4S6S(b1-4)GlcNAc it was -0.136; with Gal6S(b1-4)Glc6S, -0.121. Besides, the “glycan array binding signal (z-score)” value was -0.127 in assay [9]; -0.136 in assay [10]; 0.216 with Neu5Ac(a2-3)Gal(b1-4)Glc; -0.131 with Neu5Ac(a2-3)GalNAc; 1.17 in [11]; -0.125 with Neu5Ac(a2-8)Neu5Ac.
